Here are results for seven compounds from PubChem BioAssay (NCI).

Structures are written as SMILES. About 83,000 compounds went through this panel and 20% of them were active in at least one assay; those are over-represented in the sample as a whole.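 Activity criterion: percent growth below 10, measured after cells in 96-well plates were exposed to a single compound concentration for 48 hours.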 A number with no mark means an inactive call. Activity calls are given as the source filed them.

Test systems include SK-MEL-2 melanoma; SN12C renal; UO-31 renal; TK-10 renal; ACHN renal; CAKI-1 renal; A498 renal; CCRF-CEM leukemia; MOLT-4 leukemia; SR leukemia; RPMI-8226 leukemia; OVCAR-8 ovarian; OVCAR-5 ovarian; OVCAR-4 ovarian; SK-OV-3 ovarian; IGROV1 ovarian; OVCAR-3 ovarian; HS 578T breast; NCI/ADR-RES ovarian.
What all share (test): NCI-60 one-dose screen, 48 h (100 = growth as untreated, 0 = no growth, -100 = all killed)
What all share (settings): 10 µM unless noted

Take `Oc1cccc2c1NCCC2`: the growth in the test with SK-MEL-2 melanoma was -14.9% (active); in the test with SN12C renal, 11.7%; in the test with UO-31 renal it was 6.25% (active); with TK-10 renal it was 23.3%; in the test with ACHN renal, 11.4%; in the test with CAKI-1 renal, 15.6%. For the same compound, the growth was 19.6% with A498 renal; 18.6% in the test with CCRF-CEM leukemia; 28% with MOLT-4 leukemia; 27.2% in the test on SR leukemia; 14.9% in the test with RPMI-8226 leukemia; 19.9% in the test with OVCAR-8 ovarian. The growth with OVCAR-5 ovarian is 44.7%; in the test with OVCAR-4 ovarian, 17.9%; with SK-OV-3 ovarian, 20.4%; in the test on IGROV1 ovarian, 18.3%; with OVCAR-3 ovarian, 4.94% (active); in the test on HS 578T breast, 24.3%. Moreover, the growth in the test on NCI/ADR-RES ovarian was 23.7%.

Regarding `O=C(CNc1ncco1)Nc1ccc(S(=O)(=O)c2ccc(NC(=O)CNc3ncco3)cc2)cc1`, the growth in the test on SK-MEL-2 melanoma is -6.97% (active); with SN12C renal, 8.32% (active); in the test on TK-10 renal, 54.4%; in the test with ACHN renal, 30.5%; in the test on CAKI-1 renal, -51.6% (active); in the test on A498 renal, 100%. Moreover, the growth is 0.572% (active) in the test with CCRF-CEM leukemia; 5.92% (active) in the test with MOLT-4 leukemia; -0.678% (active) with SR leukemia; 11.2% in the test on RPMI-8226 leukemia; -80.7% (active) in the test on OVCAR-8 ovarian; 28.5% with OVCAR-5 ovarian. For the same compound, the growth in the test on OVCAR-4 ovarian was 17.5%; with SK-OV-3 ovarian, 76.1%; with IGROV1 ovarian it was -10.3% (active); in the test on OVCAR-3 ovarian it was 104%; with HS 578T breast, -4.97% (active); in the test with NCI/ADR-RES ovarian it was -12.5% (active).

With `CCCCCCCCNC(=O)[C@@H](N)CSCOC(C)=O`, the growth was 89.1% in the test with SK-MEL-2 melanoma; 91.7% in the test with SN12C renal; 94.9% in the test on UO-31 renal; 105% in the test on TK-10 renal; 100% with ACHN renal; 107% in the test with CAKI-1 renal. In addition, the growth is 63% in the test on A498 renal; 45.7% with CCRF-CEM leukemia; 90.4% with MOLT-4 leukemia; 100% with SR leukemia; 87.9% in the test with RPMI-8226 leukemia; 85.5% in the test with OVCAR-8 ovarian. Also, the growth is 103% with OVCAR-5 ovarian; 112% in the test on OVCAR-4 ovarian; 103% with IGROV1 ovarian; 97.4% in the test on OVCAR-3 ovarian; 93.4% in the test with HS 578T breast; 82.7% in the test on NCI/ADR-RES ovarian.

On to `CC(C)(C)n1cc(-c2ccnc(NCCNS(=O)(=O)c3cccc4ccccc34)c2)c(-c2cccc(O)c2)n1`, for which the growth with SK-MEL-2 melanoma was 81.7%; in the test on SN12C renal it was 72.5%; in the test on UO-31 renal it was 70.2%; in the test with TK-10 renal, 97.2%; in the test with ACHN renal, 70.1%; with CAKI-1 renal, 73.7%. The growth was 73.1% with A498 renal; 60.1% in the test with CCRF-CEM leukemia; 53.4% with MOLT-4 leukemia; 30.1% with SR leukemia; 27.4% in the test with RPMI-8226 leukemia; 65.9% with OVCAR-8 ovarian. Moreover, the growth is 84.4% with OVCAR-5 ovarian; 80.1% with OVCAR-4 ovarian; 81.9% in the test on SK-OV-3 ovarian; 87% in the test with IGROV1 ovarian; 91% with OVCAR-3 ovarian; 84.6% in the test on HS 578T breast. Also, in the test with NCI/ADR-RES ovarian, the growth is 77%.

`Cc1ccc(Nc2oc(-c3ccccc3)nc2[P+](c2ccccc2)(c2ccccc2)c2ccccc2)cc1`: the growth was -69.1% (active) in the test on SK-MEL-2 melanoma; 7.56% (active) with SN12C renal; -72.8% (active) in the test on UO-31 renal; -32.2% (active) in the test with TK-10 renal; 2.5% (active) with ACHN renal; -29.8% (active) with CAKI-1 renal. Besides, the growth in the test on A498 renal was -52.2% (active); in the test on CCRF-CEM leukemia it was 6.27% (active); with MOLT-4 leukemia it was -2.23% (active); in the test on SR leukemia it was 8.76% (active); in the test with RPMI-8226 leukemia, -38.3% (active); with OVCAR-8 ovarian it was -27.3% (active). In addition, the growth in the test on OVCAR-5 ovarian was 11.3%; in the test with OVCAR-4 ovarian, 6.45% (active); in the test on SK-OV-3 ovarian, -33.7% (active); with IGROV1 ovarian it was -11.9% (active); in the test on OVCAR-3 ovarian, -30.7% (active); in the test on HS 578T breast, -38.9% (active). Moreover, the growth with NCI/ADR-RES ovarian is -52.3% (active).

On to `COCCNC(=O)Cc1cc(-c2ccc(Cl)cc2)n(-c2ccccc2)c1C`, for which the growth with SK-MEL-2 melanoma is 90.7%; in the test with SN12C renal, 87.6%; with UO-31 renal it was 71.1%; in the test on TK-10 renal it was 95.3%; in the test with ACHN renal it was 92.5%; with CAKI-1 renal, 73.5%. Besides, the growth in the test with A498 renal is 89.9%; with CCRF-CEM leukemia, 88.1%; in the test with MOLT-4 leukemia it was 90%; in the test with SR leukemia, 61.9%; with RPMI-8226 leukemia it was 63%; in the test on OVCAR-8 ovarian it was 85.8%. Besides, the growth with OVCAR-5 ovarian is 90%; in the test on OVCAR-4 ovarian, 67.1%; in the test with SK-OV-3 ovarian, 95%; in the test with IGROV1 ovarian, 88.6%; in the test with OVCAR-3 ovarian it was 116%; in the test with HS 578T breast it was 107%. Also, the growth in the test with NCI/ADR-RES ovarian is 86.1%.

On to `O=C(Nc1ccc(Cl)cc1)C1=NCCCCN1`, for which the growth in the test with SK-MEL-2 melanoma was 97.7%; with SN12C renal, 94.5%; with UO-31 renal, 55.4%; with TK-10 renal it was 90%; in the test with ACHN renal, 59.1%; in the test on CAKI-1 renal, 53.8%. The growth in the test on A498 renal is 98.6%; in the test with CCRF-CEM leukemia, 89.2%; with MOLT-4 leukemia, 95.4%; in the test on SR leukemia, 116%; with RPMI-8226 leukemia, 96.3%; in the test on OVCAR-8 ovarian, 91%. The growth in the test with OVCAR-5 ovarian is 85.6%; in the test with OVCAR-4 ovarian, 109%; in the test with SK-OV-3 ovarian it was 88.1%; in the test with IGROV1 ovarian it was 79.8%; with OVCAR-3 ovarian it was 96.9%; in the test on HS 578T breast it was 97.9%. Further, in the test on NCI/ADR-RES ovarian, the growth was 89.3%.
